# ± gives the standard deviation.
# T1: HaloTag-ATRX ADD domain (163-292)
# T1 chain: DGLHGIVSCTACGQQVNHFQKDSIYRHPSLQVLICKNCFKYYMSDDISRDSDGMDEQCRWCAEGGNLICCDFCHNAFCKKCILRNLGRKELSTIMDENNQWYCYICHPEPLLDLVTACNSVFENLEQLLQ
# B1: H3 5-17 Q T A R Kme Sph T G G K A P R (peptide)
# chain: QTARKSTGGKAPR
# B2: H3 5-17 Q T A R Kme S T G G Kme2 A P R (peptide)
# chain: QTARKSTGGKAPR
# B3: H3 5-17 Q T A R Kac S T G G K A P R (peptide)
# chain: QTARKSTGGKAPR
# B4: H3 5-17 Q T A R Kme2 S T G G Kac A P R (peptide)
# chain: QTARKSTGGKAPR
# B5: H3 5-17 Q T A R Kme S T G G K A P R (peptide)
# chain: QTARKSTGGKAPR
# B6: H3 5-17 Q T A R Kme3 S T G G Kac A P R (peptide)
# chain: QTARKSTGGKAPR
# B7: H3 5-17 Q T A R Kac S T G G Kme3 A P R (peptide)
# chain: QTARKSTGGKAPR
# B8: H3 5-17 Q T A R Kme2 S T G G Kme3 A P R (peptide)
# chain: QTARKSTGGKAPR
# B9: H3 5-17 Q T A R Kme S T G G Kme3 A P R (peptide)
# chain: QTARKSTGGKAPR
# B10: H3 5-17 Q T A R Kme2 S Tph G G K A P R (peptide)
# chain: QTARKSTGGKAPR
# What was measured:
# Experiment in all cases: peptide microarray binding signal (635 nm), min-max normalized on array (fraction of array maximum); higher = stronger binding
# Details in all cases: peptide region: H3 5-17
# [1] = target: T1, HaloTag-ATRX ADD domain (163-292)
# Outline: (§1)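 Within each library, mean intensities of triplicate spots were min-max scaled to give the binding signal. The spots were histone 13-mer peptide–cellulose conjugates on nitrocellulose with a Cy3 tracer, blocked overnight at 4°C. They were then probed for 1 h at 4°C using biotin-labelled HaloTag reader fusions (10 nM to 1 μM) with streptavidin-Alexa Fluor 647 or rabbit histone antibodies (1:10,000 to 1:2,000) with anti-rabbit Alexa 647, and scanned at 635 nm for signal and 532 nm for misprints on an Axon GenePix 4000B.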
# [2] = target: HaloTag-ING2 PHD (mouse Ing2 200-280)
# Outline: as §1
# [3] = target: anti-H3K4me3 antibody ab8580
# Outline: as §1
# [4] = target: anti-H3K9me3 antibody ab8898
# Outline: as §1
# [5] = peptide modifications: H3K9me1 H3S10ph, binder concentration: 1:2,000 dilution
# [6] = peptide modifications: H3K9me1 H3S10ph, binder concentration: 1:10,000 dilution
# [7] = peptide modifications: H3K9me1 H3K14me2, binder concentration: 1:2,000 dilution
# [8] = peptide modifications: H3K9me1 H3K14me2, binder concentration: 1:10,000 dilution
# [9] = peptide modifications: H3K9ac, binder concentration: 1:2,000 dilution
# [10] = peptide modifications: H3K9ac, binder concentration: 1:10,000 dilution
# [11] = peptide modifications: H3K9me2 H3K14ac, binder concentration: 1:2,000 dilution
# [12] = peptide modifications: H3K9me2 H3K14ac, binder concentration: 1:10,000 dilution
# [13] = peptide modifications: H3K9me1, binder concentration: 1:2,000 dilution
# [14] = peptide modifications: H3K9me1, binder concentration: 1:10,000 dilution
# [15] = peptide modifications: H3K9me3 H3K14ac, binder concentration: 1:2,000 dilution
# [16] = peptide modifications: H3K9me3 H3K14ac, binder concentration: 1:10,000 dilution
# [17] = peptide modifications: H3K9ac H3K14me3, binder concentration: 1:2,000 dilution
# [18] = peptide modifications: H3K9ac H3K14me3, binder concentration: 1:10,000 dilution
# [19] = peptide modifications: H3K9me2 H3K14me3, binder concentration: 1:2,000 dilution
# [20] = peptide modifications: H3K9me2 H3K14me3, binder concentration: 1:10,000 dilution
# [21] = peptide modifications: H3K9me1 H3K14me3, binder concentration: 1:2,000 dilution
# [22] = peptide modifications: H3K9me1 H3K14me3, binder concentration: 1:10,000 dilution
# [23] = peptide modifications: H3K9me2 H3T11ph, binder concentration: 1:2,000 dilution
# [24] = peptide modifications: H3K9me2 H3T11ph, binder concentration: 1:10,000 dilution
binder,measurement,setting,value
B1,peptide microarray binding signal,"[1]; peptide modifications: H3K9me1 H3S10ph, binder concentration: 50 nM",0.0069 ± 0.00042
same,peptide microarray binding signal,"[1]; peptide modifications: H3K9me1 H3S10ph, binder concentration: 500 nM",0.0164 ± 0.0026
same,peptide microarray binding signal,"[2]; peptide modifications: H3K9me1 H3S10ph, binder concentration: 10 nM",0.0181 ± 0.0013
same,peptide microarray binding signal,"[2]; peptide modifications: H3K9me1 H3S10ph, binder concentration: 100 nM",0.0405 ± 0.00099
same,peptide microarray binding signal,[3]; [5],0.00281 ± 0.00031
same,peptide microarray binding signal,[3]; [6],0.0028 ± 0.00019
same,peptide microarray binding signal,[4]; [5],0.0251 ± 0.0037
same,peptide microarray binding signal,[4]; [6],0.00865 ± 0.0014
B2,peptide microarray binding signal,"[1]; peptide modifications: H3K9me1 H3K14me2, binder concentration: 50 nM",0.004514 ± 3.4e-05
same,peptide microarray binding signal,"[1]; peptide modifications: H3K9me1 H3K14me2, binder concentration: 500 nM",0.00667 ± 0.00028
same,peptide microarray binding signal,"[2]; peptide modifications: H3K9me1 H3K14me2, binder concentration: 10 nM",0.00555 ± 0.0003
same,peptide microarray binding signal,"[2]; peptide modifications: H3K9me1 H3K14me2, binder concentration: 100 nM",0.00595 ± 0.00024
same,peptide microarray binding signal,[3]; [7],0.00206 ± 0.00041
same,peptide microarray binding signal,[3]; [8],0.00211 ± 0.00015
same,peptide microarray binding signal,[4]; [7],0.00979 ± 0.0019
same,peptide microarray binding signal,[4]; [8],0.00352 ± 0.00022
B3,peptide microarray binding signal,"[1]; peptide modifications: H3K9ac, binder concentration: 50 nM",0.00263 ± 0.00033
same,peptide microarray binding signal,"[1]; peptide modifications: H3K9ac, binder concentration: 500 nM",0.00271 ± 0.00021
same,peptide microarray binding signal,"[2]; peptide modifications: H3K9ac, binder concentration: 10 nM",0.00352 ± 5e-05
same,peptide microarray binding signal,"[2]; peptide modifications: H3K9ac, binder concentration: 100 nM",0.002055 ± 2e-05
same,peptide microarray binding signal,[3]; [9],0.00123 ± 0.0001
same,peptide microarray binding signal,[3]; [10],0.00245 ± 0.00036
same,peptide microarray binding signal,[4]; [9],0.0011 ± 6.7e-05
same,peptide microarray binding signal,[4]; [10],0.00167 ± 7.4e-05
B4,peptide microarray binding signal,"[1]; peptide modifications: H3K9me2 H3K14ac, binder concentration: 50 nM",0.002382 ± 1.1e-05
same,peptide microarray binding signal,"[1]; peptide modifications: H3K9me2 H3K14ac, binder concentration: 500 nM",0.0103 ± 0.00014
same,peptide microarray binding signal,"[2]; peptide modifications: H3K9me2 H3K14ac, binder concentration: 10 nM",0.0115 ± 0.001
same,peptide microarray binding signal,"[2]; peptide modifications: H3K9me2 H3K14ac, binder concentration: 100 nM",0.00886 ± 0.0033
same,peptide microarray binding signal,[3]; [11],0.00225 ± 0.00054
same,peptide microarray binding signal,[3]; [12],0.00228 ± 0.00034
same,peptide microarray binding signal,[4]; [11],0.0906 ± 0.0013
same,peptide microarray binding signal,[4]; [12],0.0371 ± 0.015
B5,peptide microarray binding signal,"[1]; peptide modifications: H3K9me1, binder concentration: 50 nM",0.00445 ± 0.00012
same,peptide microarray binding signal,"[1]; peptide modifications: H3K9me1, binder concentration: 500 nM",0.00171 ± 7.9e-05
same,peptide microarray binding signal,"[2]; peptide modifications: H3K9me1, binder concentration: 10 nM",0.00448 ± 0.00018
same,peptide microarray binding signal,"[2]; peptide modifications: H3K9me1, binder concentration: 100 nM",0.002055 ± 2e-05
same,peptide microarray binding signal,[3]; [13],0.000642 ± 1.6e-05
same,peptide microarray binding signal,[3]; [14],0.0139 ± 0.012
same,peptide microarray binding signal,[4]; [13],0.0007551 ± 6.5e-06
same,peptide microarray binding signal,[4]; [14],0.00121 ± 2.4e-05
B6,peptide microarray binding signal,"[1]; peptide modifications: H3K9me3 H3K14ac, binder concentration: 50 nM",0.005862 ± 5.4e-05
same,peptide microarray binding signal,"[1]; peptide modifications: H3K9me3 H3K14ac, binder concentration: 500 nM",0.0246 ± 0.0026
same,peptide microarray binding signal,"[2]; peptide modifications: H3K9me3 H3K14ac, binder concentration: 10 nM",0.0279 ± 0.0021
same,peptide microarray binding signal,"[2]; peptide modifications: H3K9me3 H3K14ac, binder concentration: 100 nM",0.0183 ± 0.013
same,peptide microarray binding signal,[3]; [15],0.0646 ± 0.051
same,peptide microarray binding signal,[3]; [16],0.089 ± 0.042
same,peptide microarray binding signal,[4]; [15],0.781 ± 0.051
same,peptide microarray binding signal,[4]; [16],0.939 ± 0.11
B7,peptide microarray binding signal,"[1]; peptide modifications: H3K9ac H3K14me3, binder concentration: 50 nM",0.00755 ± 0.00045
same,peptide microarray binding signal,"[1]; peptide modifications: H3K9ac H3K14me3, binder concentration: 500 nM",0.0117 ± 0.00052
same,peptide microarray binding signal,"[2]; peptide modifications: H3K9ac H3K14me3, binder concentration: 10 nM",0.00758 ± 0.00031
same,peptide microarray binding signal,"[2]; peptide modifications: H3K9ac H3K14me3, binder concentration: 100 nM",0.00957 ± 0.00088
same,peptide microarray binding signal,[3]; [17],0.0161 ± 0.0026
same,peptide microarray binding signal,[3]; [18],0.0127 ± 0.0015
same,peptide microarray binding signal,[4]; [17],0.0416 ± 0.0084
same,peptide microarray binding signal,[4]; [18],0.0649 ± 0.082
B8,peptide microarray binding signal,"[1]; peptide modifications: H3K9me2 H3K14me3, binder concentration: 50 nM",0.00301 ± 0.00046
same,peptide microarray binding signal,"[1]; peptide modifications: H3K9me2 H3K14me3, binder concentration: 500 nM",0.002 ± 0.00021
same,peptide microarray binding signal,"[2]; peptide modifications: H3K9me2 H3K14me3, binder concentration: 10 nM",0.00143 ± 1.7e-05
same,peptide microarray binding signal,"[2]; peptide modifications: H3K9me2 H3K14me3, binder concentration: 100 nM",0.00106 ± 3e-05
same,peptide microarray binding signal,[3]; [19],0.00126 ± 0.00029
same,peptide microarray binding signal,[3]; [20],0.00405 ± 0.0015
same,peptide microarray binding signal,[4]; [19],0.00464 ± 0.0015
same,peptide microarray binding signal,[4]; [20],0.00646 ± 0.0028
B9,peptide microarray binding signal,"[1]; peptide modifications: H3K9me1 H3K14me3, binder concentration: 50 nM",0.00611 ± 0.00085
same,peptide microarray binding signal,"[1]; peptide modifications: H3K9me1 H3K14me3, binder concentration: 500 nM",0.011 ± 0.0017
same,peptide microarray binding signal,"[2]; peptide modifications: H3K9me1 H3K14me3, binder concentration: 10 nM",0.018 ± 0.003
same,peptide microarray binding signal,"[2]; peptide modifications: H3K9me1 H3K14me3, binder concentration: 100 nM",0.00935 ± 0.0036
same,peptide microarray binding signal,[3]; [21],0.0233 ± 0.01
same,peptide microarray binding signal,[3]; [22],0.0338 ± 0.015
same,peptide microarray binding signal,[4]; [21],0.0215 ± 0.0054
same,peptide microarray binding signal,[4]; [22],0.016 ± 0.0043
B10,peptide microarray binding signal,"[1]; peptide modifications: H3K9me2 H3T11ph, binder concentration: 50 nM",0.00201 ± 3.7e-05
same,peptide microarray binding signal,"[1]; peptide modifications: H3K9me2 H3T11ph, binder concentration: 500 nM",0.00319 ± 6.5e-05
same,peptide microarray binding signal,"[2]; peptide modifications: H3K9me2 H3T11ph, binder concentration: 10 nM",0.0031 ± 7.8e-05
same,peptide microarray binding signal,"[2]; peptide modifications: H3K9me2 H3T11ph, binder concentration: 100 nM",0.0022 ± 3.7e-05
same,peptide microarray binding signal,[3]; [23],0.000396 ± 7e-06
same,peptide microarray binding signal,[3]; [24],0.000799 ± 8.3e-06
same,peptide microarray binding signal,[4]; [23],0.0382 ± 0.01
same,peptide microarray binding signal,[4]; [24],0.0291 ± 0.0025
